This is an account of results in PubChem BioAssay (NCI).

Molecules are shown by their SMILES. About 83,000 compounds went through this panel and 20% of them were active in at least one assay; those are over-represented in the sample as a whole.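 A percent growth of 40 corresponds to 60% growth inhibition; 0 means no net growth; -100 means all cells died. Active threshold: below 10.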 Unmarked numbers belong to inactive results. Active and inactive are the calls of the source.

The experiment has as its system M14 melanoma. Put plainly: NCI-60 one-dose screen, 48 h (100 = growth as untreated, 0 = no growth, -100 = all killed). As to conditions: 10 µM unless noted. On the procedure:
Growth inhibition of the M14 human tumor cell line is measured as a screen for anti-cancer activity. Cells are grown in 96 well plates and exposed to the test compound for 48 hours. Compounds are tested at a single concentration, which is 10^-5 M for most compounds. The reported endpoint is percent growth (GI% or GIPRCNT), where numbers from 0 - 100% represent growth inhibition, and numbers from -100% - 0 represent cell death. For example, a value of 40 represents 60% growth inhibition. A value of 0 means no net growth occurred over the course of the experiment. A value of -40 indicates 40% of cells at the beginning of the experiment died by the end of the experiment. A value of -100 means all cells are dead at the end of the experiment.
NCI-60 Human Tumor Cell Lines Screen was performed using the standard one-dose NCI protocol, which is described in more detail at https://dtp.cancer.gov/discovery_development/nci-60/default.htm.
Compounds with GIPRCNT values below 10 were considered active. Activity score was based on GIPRCNT using the following formula: […]
Score is 0 for GIPRCNT values of 100 or above, 50 for GIPRCNT values of 0, and 100 for GIPRCNT values of -100.
Take `CCCCOc1nc2cc(Cl)ccc2cc1/C=C/c1cc(/C=C/c2cc3ccc(Cl)cc3nc2OCCCC)n(-c2ccccc2)n1`: the growth was 99.3%.
With `O=C(Nc1cnn2ccc(N3CCC[C@@H]3c3cc(F)ccc3F)nc12)N1CC[C@H](O)C1`, the growth is 81.5%.
For `COc1ccc(-c2ccc3ncc4c(c3c2)n(-c2ccc(N3CCNCC3)c(C(F)(F)F)c2)c(=O)n4C)cn1`, the growth is -83.2% (active).
Regarding `O=C(c1c(F)ccc(NS(=O)(=O)N2CC[C@@H](F)C2)c1F)c1c[nH]c2ncc(-c3cnc(C4CC4)nc3)cc12`, the growth is -0.512% (active).
In the case of `C[C@H]1Oc2cc(cnc2N)-c2c(nn(C)c2C#N)CN(C)C(=O)c2ccc(F)cc21`, the growth was 71.9%.
As for `CCN1CCN(c2cc(C)nc(N(CCCNc3ccnc4cc(Cl)ccc34)Cc3cccs3)n2)CC1`, the growth is -84% (active).
Consider `Clc1ccc(C(Cn2ccnc2)OCc2ccsc2Cl)c(Cl)c1` (stereo not given), for which the growth was 41.4%.
In the case of `CO[C@H]1C[C@@H]2CC[C@@H](C)[C@@](O)(O2)C(=O)C(=O)N2CCCC[C@H]2C(=O)O[C@H]([C@H](C)C[C@@H]2CC[C@@H](OCCO)[C@H](OC)C2)CC(=O)[C@H](C)/C=C(\C)[C@@H](O)[C@H](OC)C(=O)[C@H](C)C[C@H](C)\C=C/C=C/C=C/1C` it was 62.2%.
With `O=C(Cn1ccnc1)Nc1ccc(-c2nc3ccccc3s2)cc1`, the growth is 94.4%.
As to `COc1ccc(-n2c(=O)c3ccccc3n(Cc3ccc(C(=O)NO)cc3)c2=O)cc1`, the growth was -7.23% (active).
Consider `Cc1ncc(-c2ccnc(Nc3ccc(S(C)(=O)=O)cc3)n2)n1C(C)C`, for which the growth is -74.5% (active).
Then `COC1CCC(N2C(=O)CNc3ncc(-c4ccc(C(C)(C)O)nc4)nc32)CC1` (stereo not given), with 2.03% (active); and `Clc1ccc2c(NCCCNCc3ccc4c(c3)OCO4)ccnc2c1`, with -72.5% (active).
For `C=C1C[C@H](O)[C@H](Br)C(C)(C)[C@@]12CCC(C)=C(Cl)C2`, the growth was -19.7% (active).
On to `CN1CCN(CCCOc2cccc3nc(Nc4ccc(Cl)c(C(F)(F)F)c4)ccc23)CC1`, for which the growth was -54.6% (active).
As for `CN1CCN(c2ccc(C(=O)Nc3n[nH]c4ccc(Cc5cc(F)cc(F)c5)cc34)c(NC3CCOCC3)c2)CC1`, the growth was -79.7% (active).
`CC1CCC(n2cnc3c(Cl)ncnc32)O1` (stereo not given): the growth is 93.8%.
Consider `O=C(Nc1ccc(Nc2ncnc3sc4c(c23)CCOC4)cc1)Nc1ccc(Cl)c(C(F)(F)F)c1`, for which the growth was 77.7%.
Turning to `CC[C@H](CO)Nc1nc(NCc2ccccc2)c2ncn(C(C)C)c2n1`, the growth is 71.8%.
As for `COc1ccc2nc3cc(Cl)ccc3c(Nc3ccc(N(C)C)cc3)c2c1`, the growth is 98.2%.
For the compound `O=C1NC(=O)/C(=C/c2ccc3nccc(-c4ccncc4)c3c2)S1`, the growth is -45.5% (active).
In the case of `CCNCCNc1cc(-c2ccc(Cl)c(Cl)c2)c(C#N)c2nc3ccccc3n12`, the growth was -73.8% (active).
`C=CC(=O)N1CCC(Oc2cc3c(Nc4ccc(Cl)c(Cl)c4F)ncnc3cc2OC)CC1`: the growth is 28.8%.
In the case of `ClCc1ccc(-c2ccc(Cn3cnc4nc(Cl)nc(Cl)c43)cc2)cc1` it was 13.1%; in that of `CN(c1ncccc1CNc1nc(Nc2ccc3c(c2)CC(=O)N3)ncc1C(F)(F)F)S(C)(=O)=O`, -23.9% (active).
In the case of `Clc1ccc(Nc2nccc(Nc3ccc4[nH]ncc4c3)n2)cc1` it was 43.8%; in that of `Cc1cc(NCC(=O)Nc2ccc(-c3nc4ccccc4s3)cc2)no1`, 106%; in that of `COc1cccc(NC(=O)Nc2ccc(Nc3ncnc4sc5c(c34)CCN(C(=O)CCl)C5)cc2)c1`, 101%.
Take `COc1cc(-c2nc(C(=O)NCC(=O)O)nn2-c2ccc(Cl)cc2)cc(OC)c1OC`: the growth is 98.5%.
Consider `O=c1[nH]ccc2c(S(=O)(=O)N3CCCNCC3)cccc12`, for which the growth is 88.3%.
Then `O=C(Nc1cccc(Cl)c1)Nc1ncc(CCNc2ncnc3ccsc23)s1`, with 10.3%; and `CC/C(=C(\c1ccc(OCCN2CCCCCCC2)cc1)c1ccc(OC(=O)C2CCCCC2)cc1)c1ccc(Cl)cc1`, with 91.1%.
Regarding `Cc1ccc2oc(=O)cc(-c3cc(-c4cc5ccccc5oc4=O)nc(N)c3C#N)c2c1`, the growth is 85.7%.
With `O=C(CNc1nc(-c2ccc(Cl)cc2)cs1)Nc1ccc(-c2nc3ccccc3s2)cc1`, the growth is 88.2%.
Take `C/C=C/C=N/NC(=S)Nc1ccccc1`: the growth is 96.5%.
In the case of `C=CC[n+]1c(/C=C/C=C2\N(C)c3ccccc3C2(C)C)sc2ccc(OC)cc21` it was 23%; in that of `COc1cc2c(Nc3ccc(Br)cc3F)ncnc2cc1OCC1CCN(C)CC1`, -82.5% (active); in that of `O=C(N/N=C/c1ccc(Cl)cc1)c1cc(-c2cc3ccccc3o2)nn1-c1ccccc1`, 99.3%.
For `COc1cc2ncnc(Nc3ccc(F)c(Cl)c3)c2cc1NC(=O)/C=C/CN1CCCCC1`, the growth was -72% (active).
On to `C=CC(=O)Nc1cc(Nc2nccc(-c3cn(C)c4ccccc34)n2)c(OC)cc1N(C)CCN(C)C`, for which the growth was -79.4% (active).
